Inhibition data for 94 compounds are collected here from PubChem BioAssay AID1662 (Broad Institute, 2009).

SMILES strings stand for the structures. Out of some 300,000 compounds screened, about 4,000 (1.3%) were called active. For the sample, actives were picked, then their nearest neighbours and some compounds at random. A number with no mark means an inactive call.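 Rule for the calls: active = mean replicate score, as percent of positive control median, at least 50; inconclusive = mean below 50 but one replicate at or above 50; inactive = mean and every replicate below 50.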

The nature of the test: S. pyogenes SKKanGAS growth inhibitors in kanamycin, primary screen, streptokinase expression inhibitor project, SKKanGAS strain, BacTiter-Glo luminescence (AID 1662).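 Note: strain carries kanamycin resistance gene driven by streptokinase promoter and grows in 40 µg/ml kanamycin; loss of luminescence reflects streptokinase promoter inhibition or plain growth inhibition; 0% = median of DMSO wells and 100% = positive control at its reference dose.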 The settings on record: 6 h, at 7.5 µM, hits give high values.
As to `COc1ccc(-c2cc(=O)oc3cc(OC(C)C(=O)Nc4ccc(CN5CCOCC5)cc4)ccc23)cc1` (centres undefined), the inhibition is 15.3%.
Next, `C=CCNC(=S)NNC(=O)c1cc(Cl)ccc1OC`: 3.23%; `CC(C)CC1(C(=O)NCc2ccccn2)C=CCN1C(=O)c1ccccc1` (centres undefined): -5.95%.
For `COC(=O)Cc1ccc(Oc2ncc(C(F)(F)F)cc2Cl)cc1`, the inhibition was -5.08%.
In the case of `COc1cc(NS(=O)(=O)c2ccc(N/C=C(\C=O)c3nc4cc(Cl)ccc4o3)cc2)nc(OC)n1` it was 22%; in that of `O=C(Nc1nnc(-c2ccco2)o1)c1ccc(S(=O)(=O)N2CCOCC2)cc1`, 1.36%.
Regarding `COc1ccc(-c2oc3ncnc(NCCCO)c3c2-c2ccc(OC)cc2)cc1`, the inhibition was 33.4%.
Turning to `CCOCCCNC(=S)N1CCC(NC(=O)C2CCCCC2)CC1`, the inhibition was -0.571%.
Next, `CCC(CC)c1nnc(NC(=O)C2CCN(C(=O)c3ccco3)CC2)s1`: -3.32%; `COc1ccc2c(c1)CC[C@@H]1[C@@H]2CC[C@]2(C)C(=O)CC[C@@H]12`: -7.32%.
Next, `Clc1ccc(Cl)c(Oc2ccc(Oc3nc(Cl)ccc3Cl)cc2)n1`: -7.12%; `Cn1ccc(=Nc2ccc(NC(=O)c3ccc(N=c4ccn(C)c5ccc([N+](=O)[O-])cc45)cc3)cc2)cc1`: 75.8% (active); `Cc1ccc(OCCCCc2c(C)n[nH]c2C)cc1`: 87.2% (active).
Next, `c1ccc2sc(NN=C3CCCC3)nc2c1`: 18.5%; `CCCCCCn1cc(C(=O)O)c(=O)c2cc(F)c(N3CCCCC3)cc21`: 10%; `NS(=O)(=O)c1ccc(NC(=S)NC(=O)c2cccc(Br)c2)cc1`: 0.49%.
As to `N#CC1(NC(=O)COC(=O)Cc2n[nH]c(=O)c3ccccc23)CCCCC1`, the inhibition is -3.3%.
Next, `O=C(O)c1ccc(Cn2c(=S)[nH]c3cc(Cl)ccc3c2=O)cc1`: 9.12%; `Cc1ccccc1Nc1c([N+](=O)[O-])ccc2nonc12`: 4.67%.
In the case of `C=C(C)COc1ccc(-c2n[nH]c(C)c2-c2ccccc2OC)c(O)c1` it was 10.6%; in that of `Cc1ccc2nc(-c3ccncc3)cc(C(=O)Nc3ccncc3)c2c1`, 1.9%.
In the case of `O=C(O)CCn1cc(/C=C/C(=O)c2ccc(Cl)cc2)c(-c2cccc(Br)c2)n1` it was 63.3% (active); in that of `O=C(CCCCCn1c(=S)[nH]c2cc3c(cc2c1=O)OCO3)N1CCN(c2ccc(F)cc2)CC1`, 4.31%; in that of `O=C(/C=C/c1ccc([N+](=O)[O-])o1)NNC(=O)c1ccc(F)cc1`, 52.7% (active).
Take `O=C(Nc1ncc([N+](=O)[O-])s1)C1COc2ccccc2O1` (centres undefined): the inhibition was -8.31%.
Next, `CC1COc2ccccc2N1C(=O)c1ccc(F)cc1` (centres undefined): 0.0101%; `COc1ccc(-c2nn(-c3ccccc3)cc2/C=N/Nc2ccccn2)cc1OC`: 16.9%; `Cc1ccc(C(=O)NC(=S)Nc2ccccc2C)cc1`: -6.14%.
Regarding `C=CCOc1cccc(C2C(C(=O)c3ccc(C)o3)=C(O)C(=O)N2c2nnc(C)s2)c1` (centres undefined), the inhibition is 7.43%.
Next, `COc1cc(OC)cc(C(=O)NC(=S)N2CCN(c3ccc(C(F)(F)F)cc3[N+](=O)[O-])CC2)c1`: 86.6% (active); `Cc1noc(C)c1C(=O)N(CC(=O)NC1CCCC1)Cc1ccccc1F`: 2.6%.
Next, `C#CCNC(=O)C1=C[C@@H](c2ccccc2)[C@H](CCCO)[C@@H](OCC)O1`: 0.924%.
In the case of `COc1ccc(C2CC(c3cccs3)=NN2c2ccccc2)cc1` (centres undefined) it was 11.6%; in that of `Cc1ccc(-c2noc(CNC(=O)c3ccoc3C)n2)cc1`, 0.278%.
Take `CC(=O)Nc1ccc(NC(=S)NC(=O)c2ccc([N+](=O)[O-])c(C)c2)cc1`: the inhibition was -0.0689%.
`CCOC(=O)c1c(-c2ccc(C)cc2)csc1/N=C(\C)C1=C(O)c2ccccc2C1=O`: the inhibition is 8.34%.
In the case of `Cn1c(=O)oc2cc(S(=O)(=O)NCCC(=O)NCc3ccccc3Cl)ccc21` it was 2.05%; in that of `O=C(CSc1nc2ccccc2c(=O)[nH]1)Nc1nc(-c2ccc(Br)cc2)cs1`, 4.78%; in that of `O=C(N/N=C/c1cc([N+](=O)[O-])ccc1O)/C(=C\c1cccs1)NC(=O)c1ccccc1`, 83.5% (active).
Next, `O=C(Nc1ccc(F)cc1)c1ccc(S(=O)(=O)NCc2cccnc2)cc1`: -0.655%.
In the case of `CSc1ncccc1C(=O)NCc1ccccc1Cl` it was -1.26%; in that of `CC1CN(S(=O)(=O)c2cccc(C(F)(F)F)c2)CN1C(=O)N1CCOCC1` (centres undefined), 0.316%; in that of `N#Cc1c(-c2cccs2)nc(SCC(=O)c2ccc(Br)cc2)[nH]c1=O`, 55.8% (active).
For `CCOC(=O)c1c(-c2ccccc2)oc2ccc(OCC(N)=O)cc12`, the inhibition is -10.7%.
Take `CC1=C(C(=O)Nc2ccccc2)C(c2cccs2)C(C#N)=C(SCC#N)N1` (centres undefined): the inhibition is 15.4%.
Next, `N#C/C(=C(/O)Cc1cccc2ccccc12)c1nc2ccccc2s1`: 79.1% (active); `NC(=O)c1nsc(C(=O)N(CC(=O)NCc2ccc(F)cc2)Cc2ccco2)c1N`: 0.443%.
Next, `COCCN(CCOC)C(=S)Nc1ccccc1Cl`: -4.57%; `Cc1ccc(NC(=S)NC(=O)c2ccc(-c3ccccc3)cc2)cc1`: 9.46%; `CC1CCc2c(nc3ncnn3c2Nc2ccc(OC(F)(F)F)cc2)C1` (centres undefined): 2.5%.
In the case of `COCCNC(=S)N(CCc1c(C)[nH]c2ccc(C)cc12)Cc1cccnc1` it was 8.58%; in that of `C=CCNC(=O)c1ccc2c3n(nc2c1)-c1ccc(C)cc1CO3`, -8.54%.
For `OC(COc1cccc2ccccc12)CN1CCN(c2ccccn2)CC1` (centres undefined), the inhibition is 13.1%.
As for `O=C(Nc1ccc(-c2csc(Nc3cccc(C(F)(F)F)c3)n2)cc1)c1cccc(C(F)(F)F)c1`, the inhibition was 98.6% (active).
For the compound `Cc1cc(N)n2nc(-c3ccc(C(C)(C)C)cc3)cc2n1`, the inhibition is 38.2%.
Next, `Cc1ccc(NS(=O)(=O)c2ccc(C)c(NC(=O)COc3ccc4ccccc4c3)c2)c(C)c1`: 29.6%; `Nc1nc(SCC(=O)NNc2c(Cl)cc(Cl)cc2Cl)n[nH]1`: 7.52%; `CC(C)=CCc1c(O)c(CC=C(C)C)c2occ(-c3ccc(O)cc3)c(=O)c2c1O`: 105% (active).
Next, `O=C(Nc1ccc2ccccc2c1)/C(=C/c1cccc(Br)c1)NC(=O)c1ccco1`: 14.5%.
In the case of `CCOC(=O)N1CCN(S(=O)(=O)c2ccc(OC)cc2)CC1` it was -0.833%.
As to `Cc1[nH]n(-c2ccccc2)c(=O)c1/C=N/NC(=O)c1ccoc1C`, the inhibition was -29.8%.
In the case of `CCC(=C/c1sc2ccc3ccccc3c2[n+]1C)/C=C1\Sc2ccc3ccccc3c2N1C` it was 69.5% (active); in that of `CN(C)S(=O)(=O)c1cccc(-c2nn(-c3ccccc3)cc2/C=C2\SC(=S)N(CC(=O)O)C2=O)c1`, 25.2%; in that of `CCOC(=O)N1CCN(c2cc(C)c([N+](=O)[O-])cc2F)CC1`, 15.6%.
In the case of `COc1ccccc1OCc1nc2ccccc2s1` it was 21%; in that of `N#Cc1c(-c2ccccc2)nc(SCc2cccc(C(F)(F)F)c2)[nH]c1=O`, 67.4% (active).
Next, `CC(C)Cn1c(N)c(C(=O)NCc2cccs2)c2nc3ccccc3nc21`: 88.2% (active); `COc1ccccc1NC(=S)N1CCN(c2ccc(F)cc2)CC1`: -4.99%; `CCOc1cc(-c2cc(-c3ccc(OC)cc3)nc(N)c2C#N)ccc1O`: 30.5%.
Consider `CC1(C)SC2C(NC(=O)COc3ccccc3)C(=O)N2C1C(=O)O` (centres undefined), for which the inhibition was 102% (active).
In the case of `Cc1ccc(CSc2nc(-c3ccccc3)c(C#N)c(=O)[nH]2)cc1` it was 43.6%; in that of `O=C(NCc1nnc(SCC(=O)N2CCCc3ccccc32)o1)c1ccccc1F`, 3.7%.
Take `Cc1ccc2c(c1)c1ncnc(N3CCc4ccccc4C3)c1n2C`: the inhibition was 47.1%.
In the case of `C=CCC(C(=O)c1ccccc1)[N+](C)(C)CC=C` (centres undefined) it was 2.59%; in that of `CCOC(=O)C1CCN(C(=O)COC(=O)C2CCN(S(=O)(=O)c3ccc4c(c3)OCCO4)CC2)CC1`, 19.6%; in that of `Cc1ccccc1NC(=S)NNC(=O)c1cccc(Br)c1`, -4.92%.
In the case of `COc1cccc2c(N/N=C/c3ccco3)cc(C)nc12` it was -8.63%; in that of `COc1ccc(-c2nn(-c3ccccc3)cc2/C=C2/SC(=S)N(CCCC(=O)O)C2=O)c(C)c1`, 46.2%; in that of `CN(C)/N=C/c1cc(Cl)cc([N+](=O)[O-])c1O`, 0.131%.
In the case of `CCCn1c(NC(=O)C23CC4CC(CC(O)(C4)C2)C3)nc2ccccc21` it was 54.4% (active); in that of `COc1cccc(OC)c1C(=O)NC(=S)Nc1ccc(N2CCOCC2)c(Cl)c1`, 4.82%; in that of `COc1ccc2sc(N(CCCN(C)C)C(=O)c3ccc(S(=O)(=O)N(C)C4CCCCC4)cc3)nc2c1`, -0.457%.
With `COc1ccccc1NC(=O)c1cc(N2C(=O)C3C4CCC(C4)C3C2=O)ccc1Cl` (centres undefined), the inhibition is -15.7%.
Next, `O=C(Nc1ccccc1Cl)/C(Cl)=C(\Cl)S(=O)c1ccccc1` (centres undefined): 75.1% (active); `Cc1ccnc2nc(C(=O)Nc3nnc(-c4ccccc4)o3)nn12`: 1.08%.
In the case of `CCOc1ccc(C(=O)NC(=S)Nc2ccc(NC(=O)C(C)C)cc2)cc1[N+](=O)[O-]` it was 19.7%; in that of `O=S(=O)(Nc1cccc(-c2ccc(N3CCOCC3)nn2)c1)c1ccc(Cl)c(Cl)c1`, 53.5% (active).
In the case of `COc1cc(/C=N\Nc2nc(-c3cccs3)c(NC(C)=O)s2)ccc1O` it was 1.83%; in that of `O=C(CN1C(=O)/C(=C/c2ccccc2F)Sc2ccccc21)NCc1cccnc1`, -8.35%.
Consider `CCCc1ccc(OCC(=O)NNC(=S)NC(=O)c2ccco2)cc1`, for which the inhibition is 113% (active).
Next, `CCCCCCc1ccc(O)cc1O`: 9.42%.
Next, `COC(=O)N/N=C/c1cn(CCCOc2ccc(C)cc2)c2ccccc12`: 8.83%.
Next, `Cc1ccc(C(=O)NNC(=O)C(C)Oc2ccc3ccccc3c2)o1` (centres undefined): -4.95%.
Consider `Cc1ccccc1C(=O)Nc1ccccc1Sc1ccccc1`, for which the inhibition is 25.4%.
